Values without a mark were called inactive.

The first experiment has as its system Aedes aegypti larvae. The experiment in a line: larval motility relative to same well at 0 h (fraction); higher = more motile (less active compound), active = 0.4 or less. The conditions noted are these: 10 µM; 2 h. How it is done:
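MMV Pandemic Response Box compounds were tested at 10 µM (1% v/v DMSO) on Aedes aegypti larvae (18-24 h after hatching, about 10 per well, 96-well plates). Motility was quantified with INVAPP (200-frame movies) at 0, 2 and 24 h. Each well's motility was divided by its own 0 h score, and the median of 3 independent screens is reported.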
In the case of `CN(C/C=C/C#CC(C)(C)C)Cc1cccc2ccccc12`, the larval motility is 0.66.
Regarding `Nc1nc(NC2Cc3ccc(F)cc3C2)nc(N2CCCCC2)n1` (stereo not given), the larval motility is 0.662.
`O=C(/C=C\n1cnc(-c2cc(C(F)(F)F)cc(C(F)(F)F)c2)n1)NNc1ccccn1`: the larval motility is 1.12.
Take `C[C@H]1COc2c(N3CCN(C)CC3)c(F)cc3c(=O)c(C(=O)O)cn1c23`: the larval motility was 0.447.
For the molecule `CCc1nc(N)nc(N)c1C#CCc1ccccc1`, the larval motility is 0.589.
Take `O=C(O)/C=C/C=C/c1cccc(Oc2cc(Cl)cc(Cl)c2)c1`: the larval motility is 1.55.
For `O=C(Nc1ncc(Cc2cccc3ccccc23)s1)C1CCCCC1`, the larval motility is 1.07.
For the molecule `OC(Cn1cncn1)(Cn1cncn1)c1ccc(F)cc1F`, the larval motility is 1.05.
For `CO[C@@]1(NC(=O)Cc2cccs2)C(=O)N2C(C(=O)O)=C(COC(N)=O)CS[C@@H]21`, the larval motility is 0.909.
Regarding `Nc1cc(-c2nc3ccccc3[nH]2)n[nH]c1=O`, the larval motility is 1.17.
As to `CN(O)C(=O)c1cc2c(CN3CCC[C@H]3C(N)=O)cn(Cc3ccc(F)cc3)c2cn1`, the larval motility was 0.668.
As for `Cn1cncc1[C@@](N)(c1ccc(Cl)cc1)c1ccc2c(c1)c(-c1cccc(Cl)c1)cc(=O)n2C`, the larval motility was 0.645.
With `N=C(N)c1ccc(COc2ccc(Cl)cc2)cc1`, the larval motility is 1.16.
As to `O=C(O)C[C@H]1CC[C@H](c2ccc(-c3ccc(Nc4ccc(C(F)(F)F)nc4)cn3)cc2)CC1`, the larval motility was 0.644.
Same read-out and setting: for `NC(=S)N/N=C/c1ncccc1N` the value was 0.987.
Regarding `CCc1c(OCC2CCC2)c2cc(F)ccc2[nH]c1=O`, the larval motility was 1.07.
With `CCOc1noc2cc(OCCC3CCN(c4ccc(C)nn4)CC3)ccc12`, the larval motility is 0.793.
Regarding `Clc1cc(Cl)c2c(c1)CCc1ccccc1C2n1ccnc1` (stereo not given), the larval motility was 0.769.
With `Nc1nc(O)c2ncn(COC(CO)CO)c2n1`, the larval motility is 1.05.
With `Nc1nc2c(ncn2/C=C2/CC2(CO)CO)c(=O)[nH]1`, the larval motility was 0.842.

The same experiment, now with this note: 10 µM; 24 h.
Take `CN(C/C=C/C#CC(C)(C)C)Cc1cccc2ccccc12`: the larval motility was 0.879.
`Nc1nc(NC2Cc3ccc(F)cc3C2)nc(N2CCCCC2)n1` (stereo not given): the larval motility was 0.628.
As for `O=C(/C=C\n1cnc(-c2cc(C(F)(F)F)cc(C(F)(F)F)c2)n1)NNc1ccccn1`, the larval motility was 1.17.
For `C[C@H]1COc2c(N3CCN(C)CC3)c(F)cc3c(=O)c(C(=O)O)cn1c23`, the larval motility was 0.712.
`CCc1nc(N)nc(N)c1C#CCc1ccccc1`: the larval motility was 0.658.
For the molecule `O=C(O)/C=C/C=C/c1cccc(Oc2cc(Cl)cc(Cl)c2)c1`, the larval motility was 0.995.
`O=C(Nc1ncc(Cc2cccc3ccccc23)s1)C1CCCCC1`: the larval motility is 1.56.
Same read-out and setting: in the case of `OC(Cn1cncn1)(Cn1cncn1)c1ccc(F)cc1F` it was 0.875.
As for `CO[C@@]1(NC(=O)Cc2cccs2)C(=O)N2C(C(=O)O)=C(COC(N)=O)CS[C@@H]21`, the larval motility was 1.17.
For the molecule `Nc1cc(-c2nc3ccccc3[nH]2)n[nH]c1=O`, the larval motility was 1.18.
Regarding `CN(O)C(=O)c1cc2c(CN3CCC[C@H]3C(N)=O)cn(Cc3ccc(F)cc3)c2cn1`, the larval motility is 1.08.
Regarding `Cn1cncc1[C@@](N)(c1ccc(Cl)cc1)c1ccc2c(c1)c(-c1cccc(Cl)c1)cc(=O)n2C`, the larval motility was 0.876.
`N=C(N)c1ccc(COc2ccc(Cl)cc2)cc1`: the larval motility was 0.589.
Take `O=C(O)C[C@H]1CC[C@H](c2ccc(-c3ccc(Nc4ccc(C(F)(F)F)nc4)cn3)cc2)CC1`: the larval motility was 0.489.
`NC(=S)N/N=C/c1ncccc1N`: the larval motility is 0.773.
On the same count and under the same terms, in the case of `CCc1c(OCC2CCC2)c2cc(F)ccc2[nH]c1=O` it was 1.08; in that of `CCOc1noc2cc(OCCC3CCN(c4ccc(C)nn4)CC3)ccc12`, 1.06.
As to `Clc1cc(Cl)c2c(c1)CCc1ccccc1C2n1ccnc1` (stereo not given), the larval motility was 0.987.
Turning to `Nc1nc(O)c2ncn(COC(CO)CO)c2n1`, the larval motility was 0.821.
In the case of `Nc1nc2c(ncn2/C=C2/CC2(CO)CO)c(=O)[nH]1`, the larval motility is 0.573.

Source of the values: the supplement of paper PMC8540655.
